# Measured values: PubChem BioAssay (NCATS)
# Results filed as inconclusive are left out. Active and inactive are the calls of the source. Calls follow the shape of the dose curve; as a rule, active = well fitted curve in the direction sought with a large enough effect; inconclusive = small, poorly fitted or top-dose-only effect, or another doubt; inactive = no such curve, though single readings can be large; an effect the other way counts as inactive or inconclusive.
# How the values were obtained:
# [1] = Quantitative High-Throughput drug screen in 47 multiple myeloma cell lines against the NCATS MIPE library collection: KMM1_JCRB cell viability assay (AID 1918960); also: nearly all actives have a fitted effect of over 30% in size;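 as to viability (% of DMSO): 100% = DMSO-treated cells and 0% = medium-only wells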
# In short: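 Luminescence from CellTiter-Glo, taken after 5 min at room temperature, reports cellular ATP as viability. Cells (500 per well) had been treated 48 h at 37 °C with MIPE 4.0 compounds, scaled between DMSO and medium-only controls.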
# [2] = Quantitative High-Throughput drug screen in 47 multiple myeloma cell lines against the NCATS MIPE library collection: Karpas417_ECACC cell viability assay (AID 1918961); conditions: Karpas417 myeloma viability, CellTiter-Glo ATP luminescence, 48 h; viability (% of DMSO): at 45.8 µM (top of the series)
# In short: (§1)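 Myeloma cell lines, 500 cells per well, exposed to MIPE 4.0 library compounds for 48 h at 37C, 5% CO2. Viability from ATP by CellTiter-Glo luminescence; normalised to DMSO (100%) and media-only (0%) wells.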
# [3] = Quantitative High-Throughput drug screen in 47 multiple myeloma cell lines against the NCATS MIPE library collection: KHM11_PLB cell viability assay (AID 1918962); also: nearly all actives have a fitted effect of over 35% in size
# In short: as §1
# [4] = Quantitative High-Throughput drug screen in 47 multiple myeloma cell lines against the NCATS MIPE library collection: JIM1_ECACC cell viability assay (AID 1918964)
# In short: (§2)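 Luminescent ATP measurement with CellTiter-Glo gives viability, scaled between DMSO-only wells (100%) and media-only wells (0%). Cells, 500 per well, faced library compounds for 48 hours at 37C.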
# [5] = Quantitative High-Throughput drug screen in 47 multiple myeloma cell lines against the NCATS MIPE library collection: INA6_PLB cell viability assay (AID 1918965; also: nearly all actives have a fitted effect of over 55% in size)
# In short: as §1
# [6] = Quantitative High-Throughput drug screen in 47 multiple myeloma cell lines against the NCATS MIPE library collection: JJN3_DSMZ cell viability assay (AID 1918966; also: nearly all actives have a fitted effect of over 50% in size)
# In short: as §2
# [7] = Quantitative High-Throughput drug screen in 47 multiple myeloma cell lines against the NCATS MIPE library collection: H1112_PLB cell viability assay (AID 1918967; also: nearly all actives have a fitted effect of over 30% in size)
# In short: as §2
# [8] = Quantitative High-Throughput drug screen in 47 multiple myeloma cell lines against the NCATS MIPE library collection: Karpas25_ECACC cell viability assay (AID 1918968; also: nearly all actives have a fitted effect of over 35% in size)
# In short: as §2
# [9] = Quantitative High-Throughput drug screen in 47 multiple myeloma cell lines against the NCATS MIPE library collection: KMS27_JCRB cell viability assay (AID 1918970); conditions: KMS27 myeloma cells, CellTiter-Glo ATP viability, 48 h; viability (% of DMSO): at 45.8 µM (top of the series); also: nearly all actives have a fitted effect of over 30% in size
# In short: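 Each line is seeded at 500 cells per well and treated with library compounds for 48 hours under 37 °C, 5% CO2. CellTiter-Glo is then added for 5 min at room temperature before median relative luminescence is recorded.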
# [10] = Quantitative High-Throughput drug screen in 47 multiple myeloma cell lines against the NCATS MIPE library collection: JIM3_ECACC cell viability assay (AID 1918963; also: nearly all actives have a fitted effect of over 35% in size)
# In short: as §1
# Potency is read from the fitted curve at half-maximal effect.
SMILES,Potency [1],Potency [2],Potency [3],Potency [4],Potency [5],Potency [6],Potency [7],Potency [8],Potency [9],viability (% of DMSO) [2],Potency [10]
Nc1ccc(C(=O)Nc2cccc(-c3nc(N4CCOCC4)c4oc5ncccc5c4n3)c2)cn1,418 nM (active),526 nM (active),7430 nM (active),5260 nM (active),3320 nM (active),5260 nM (active),4180 nM (active),2350 nM (active),6620 nM (active),,
CCNC(=O)Nc1ccc(-c2nc3c(c(N4CCOC[C@H]4C)n2)CCN(C2COC2)C3)cc1,332 nM (active),83.3 nM (active),469 nM (active),132 nM (active),2090 nM (active),833 nM (active),590 nM (active),935 nM (active),590 nM (active),,
O=c1[nH]c(=O)n([C@H]2C[C@@H](O)[C@@H](CO)O2)cc1C=CBr,inactive,,,inactive,inactive,,inactive,inactive,inactive,90.1% (active),
c1cc(CN2CCCNCCNCCCNCC2)ccc1CN1CCCNCCNCCCNCC1,inactive,,inactive,,inactive,,,,inactive,134% (active),inactive
O=C(O)CCCCCC(=O)NN=C1CCCC1,inactive,,,inactive,inactive,,,inactive,inactive,136% (active),inactive
CC(C)N(CC[C@H](c1ccccc1)c1cc(CO)ccc1O)C(C)C,inactive,inactive,,,inactive,,,inactive,inactive,,inactive
CC(=O)O[C@H]1C[C@@H]2CC[C@H]3[C@H]4C[C@H]([N+]5(C)CCCCC5)[C@@H](OC(C)=O)[C@@]4(C)CC[C@@H]3[C@@]2(C)C[C@H]1N1CCCCC1,inactive,inactive,,,inactive,,inactive,inactive,inactive,,inactive
O=C(C[C@@H]1CC=CCCC(=O)O[C@H](c2ccccc2)CNC1=O)NCc1ccc(Cl)cc1,inactive,,2640 nM (active),,,,4690 nM (active),inactive,,118% (active),
O=C(c1ccc(F)cc1)N1CCC[C@H](c2nc(-c3ccc(F)cc3)no2)C1,inactive,inactive,,inactive,inactive,inactive,inactive,inactive,inactive,,
C[C@H]1C[C@H]2[C@@H]3CCC4=CC(=O)C=C[C@]4(C)[C@@H]3C(=O)C[C@]2(C)[C@@]1(O)C(=O)CO,inactive,inactive,inactive,,,inactive,inactive,inactive,inactive,,inactive
CCOC(=O)[C@@H](N)Cc1ccc(-c2cc(O[C@H](c3ccc(Cl)cc3-n3ccc(C)n3)C(F)(F)F)nc(N)n2)cc1,11800 nM (active),9350 nM (active),,6620 nM (active),23500 nM (active),18700 nM (active),10500 nM (active),18700 nM (active),10500 nM (active),,20900 nM (active)
Cn1cc(C=CC(=O)c2cccc(F)c2)cc1C=CC(=O)NO,16600 nM (active),13200 nM (active),inactive,,8330 nM (active),,,8330 nM (active),14800 nM (active),,
C[C@@]12C(=O)OC(=O)[C@@]1(C)C1CCC2O1,743 nM (active),2960 nM (active),2350 nM (active),662 nM (active),2640 nM (active),662 nM (active),3720 nM (active),1180 nM (active),2090 nM (active),,
CCCCCCCCCCCCCCCC(=O)OC[C@@H](NC(=O)C(Cl)Cl)[C@H](O)c1ccc([N+](=O)[O-])cc1,inactive,inactive,,inactive,,,inactive,,inactive,,inactive
O=C(O)C(=O)Nc1cccc(C2=NN=N[N]2)c1,inactive,inactive,,,inactive,,,inactive,inactive,,inactive
COc1ccc2c(c1OC)C(=O)OC2[C@H]1c2c(cc3c(c2OC)OCO3)CCN1C (some centres not stated),148 nM (active),2090 nM (active),,1 nM (active),52.6 nM (active),5260 nM (active),235 nM (active),235 nM (active),132 nM (active),,83.3 nM (active)
CNC(=O)c1ccc(Nc2cc(Nc3ccccc3S(=O)(=O)C(C)C)c3cc[nH]c3n2)nc1,1480 nM (active),118 nM (active),833 nM (active),3320 nM (active),469 nM (active),16600 nM (active),4180 nM (active),590 nM (active),2090 nM (active),,

SMILES,Potency [1],Potency [2],Potency [3],Potency [4],Potency [5],Potency [6],Potency [7],Potency [8],Potency [9],viability (% of DMSO) [2],Potency [10]
c1cc(N[C@@H]2CCNC2)nc(-c2cnc3ccc(-c4cn[nH]c4)cn23)c1,8330 nM (active),4690 nM (active),3320 nM (active),4180 nM (active),935 nM (active),5900 nM (active),11800 nM (active),5900 nM (active),2640 nM (active),,
CN1CCCN(C(=O)c2cccc(-c3ccc(C=C4C(=O)Nc5ccc(Cl)cc54)o3)c2)CC1,18700 nM (active),3720 nM (active),,6620 nM (active),7430 nM (active),18700 nM (active),26400 nM (active),8330 nM (active),3320 nM (active),,26400 nM (active)
CN(C)CC(=O)N1CCC(c2ccc(NC(=O)c3ncc(C#N)[nH]3)c(C3=CCCCC3)c2)CC1,inactive,2350 nM (active),20900 nM (active),5260 nM (active),14800 nM (active),,18700 nM (active),23500 nM (active),,,
CCOC(=O)N1CCN([N+]([O-])=NOc2ccc([N+](=O)[O-])cc2C#N)CC1,1180 nM (active),66.2 nM (active),,,1180 nM (active),418 nM (active),526 nM (active),743 nM (active),372 nM (active),,1050 nM (active)
COc1cc(OC)c(C=CS(=O)(=O)Cc2ccc(OC)c(NCC(=O)O)c2)c(OC)c1,74.3 nM (active),1180 nM (active),,37.2 nM (active),296 nM (active),1050 nM (active),418 nM (active),332 nM (active),74.3 nM (active),,
C[C@H]1COc2c(N3CCN(C)CC3)c(F)cc3c(=O)c(C(=O)O)cn1c23,inactive,inactive,,inactive,inactive,,inactive,inactive,,,inactive
C=C[C@@H]1CN2CCC1C[C@H]2[C@H](O)c1ccnc2ccc(OC)cc12 (some centres not stated),inactive,inactive,,,,,,,inactive,,inactive
O=C(Nc1cccc(Nc2ncc(Br)c(NCCc3cnc[nH]3)n2)c1)N1CCCC1,inactive,,1180 nM (active),,743 nM (active),11800 nM (active),9350 nM (active),5900 nM (active),inactive,,6620 nM (active)
C=CC1=C(C(=O)O)N2C(=O)[C@@H](NC(=O)C(=NO)c3csc(N)n3)[C@H]2SC1,inactive,,inactive,inactive,,,inactive,inactive,inactive,,inactive
CC(C)C[C@H](NC(=O)CNC(=O)c1cc(Cl)ccc1Cl)B1OC(=O)CC(CC(=O)O)(C(=O)O)O1 (some centres not stated),41.8 nM (active),,37.2 nM (active),37.2 nM (active),33.2 nM (active),74.3 nM (active),66.2 nM (active),29.6 nM (active),83.3 nM (active),,83.3 nM (active)
C[C@H]1[C@@H](OC(=O)CCC(=O)O)O[C@@H]2O[C@@]3(C)CC[C@@H]4[C@H](C)CC[C@@H]1[C@@]24OO3,332 nM (active),,3320 nM (active),935 nM (active),2640 nM (active),1480 nM (active),16600 nM (active),2350 nM (active),,,6620 nM (active)
OCc1ccccc1O[C@@H]1O[C@H](CO)[C@H](O)[C@H](O)[C@H]1O,inactive,,inactive,inactive,13200 nM (active),,,inactive,inactive,,inactive
CON=C(C(=O)N[C@@H]1C(=O)N2C(C(=O)O)=C(Cn3ccc(=N)n3CCO)CS[C@H]12)c1csc(N)n1,inactive,,inactive,inactive,inactive,,inactive,,inactive,,inactive
COC[C@H](NC(=O)c1cnc(C)s1)C(=O)N[C@@H](COC)C(=O)N[C@@H](Cc1ccccc1)C(=O)[C@@]1(C)CO1,33.2 nM (active),,66.2 nM (active),59 nM (active),74.3 nM (active),,93.5 nM (active),74.3 nM (active),74.3 nM (active),,296 nM (active)
COC(=O)[C@@H]1CC2=CC(=O)CC[C@]2(C)[C@@]23O[C@@H]2C[C@@]2(C)[C@H](CC[C@@]24CCC(=O)O4)[C@@H]13,inactive,,inactive,inactive,inactive,,,inactive,inactive,,inactive
CC(=O)SCC(Cc1ccccc1)C(=O)NCC(=O)OCc1ccccc1 (configuration not stated),3320 nM (active),,7430 nM (active),2960 nM (active),935 nM (active),,1660 nM (active),1050 nM (active),662 nM (active),,3720 nM (active)
